Test results taken from the supplement of paper PMC13380429.

System: Vero E6 infected with SARS-CoV-2
Assay: inhibition of SARS-CoV-2 cytopathic effect; higher = more antiviral protection, active = above 15
Conditions: 48 h

Measured: inhibition of SARS-CoV-2 cytopathic effect

CC1=C(/C=C/C(C)=C/C=C/C(C)=C/C=C/C=C(C)/C=C/C=C(C)/C=C/C2=C(C)CCCC2(C)C)C(C)(C)CCC1 [beta-carotene]
inactive: 1 nM -0.41% | 8.33 nM 1.55% | 100 nM 1.56% | 833.33 nM 1.85% | 10000 nM -0.57%

Cc1cc(-c2nncc3c(C(C)(C)C)c(OCc4ncnn4C)nn23)no1
inactive: 1 nM 1.59% | 8.33 nM -1.07% | 100 nM 0.62% | 833.33 nM -3.08% | 10000 nM -1.02%

COc1cc2c(cc1OC)C(=O)C(CC1CCN(Cc3ccccc3)CC1)C2 (stereo not given) [donepezil]
inactive: 1 nM -2.44% | 8.33 nM -3.45% | 100 nM -1.84% | 833.33 nM -1.28% | 10000 nM -8.45%

CN1CCC(OC(c2ccccc2)c2ccccc2)CC1 [diphenylpyraline]
inactive: 1 nM 0.97% | 8.33 nM 0% | 100 nM 0% | 833.33 nM 0.39% | 10000 nM -1.64%

Cc1c(C(=O)Nc2ccc(N3C[C@@H](C)O[C@@H](C)C3)nc2)cccc1-c1ccc(OC(F)(F)F)cc1 [sonidegib]
inactive: 1 nM 1.64% | 8.33 nM -0.28% | 100 nM -1.14% | 833.33 nM -2.32% | 10000 nM -7.02%

COc1c(O[C@@H]2O[C@H](CO)[C@@H](O)[C@H](O)[C@H]2O)cc2c(c1OC)-c1ccc(SC)c(=O)cc1[C@@H](NC(C)=O)CC2 [thiocolchicoside]
inactive: 1 nM 0.08% | 8.33 nM 2.05% | 100 nM -0.7% | 833.33 nM -5.51% | 10000 nM -3.66%

COc1ccc2c(NC(=O)Nc3cccc(C(F)(F)F)n3)ccnc2c1
inactive: 1 nM 1.28% | 8.33 nM 1.81% | 100 nM 2.91% | 833.33 nM 10.2% | 10000 nM 11.1%

CCCc1ncc(C[n+]2ccccc2C)c(N)n1 [amprolium]
inactive: 1 nM 7.17% | 8.33 nM 1.36% | 100 nM 4.43% | 833.33 nM -0.09% | 10000 nM 0.03%

CNCCc1ccc(O)c(O)c1 [deoxyepinephrine]
inactive: 1 nM -0.96% | 8.33 nM 2.29% | 100 nM 2.18% | 833.33 nM -0.04% | 10000 nM -0.83%

O=C/C=C/c1ccccc1 [cinnamaldehyde]
inactive: 1 nM 1.16% | 8.33 nM 2.28% | 100 nM 1.04% | 833.33 nM 3.28% | 10000 nM 5.38%

O=Nc1ccc(O)c2ncccc12
active: 10000 nM 19.6%
inactive: 1 nM 3.04% | 8.33 nM -4.1% | 100 nM 1.42% | 833.33 nM 13.5%

OB1OCc2cc(Cl)ccc21
inactive: 1 nM 1.12% | 8.33 nM 2.29% | 100 nM 2.68% | 833.33 nM 2.33% | 10000 nM 1.07%

COc1ccc2cccc(CCNC(C)=O)c2c1 [agomelatine]
inactive: 1 nM -0.83% | 8.33 nM 0.82% | 100 nM -2.18% | 833.33 nM -1.63% | 10000 nM 0.7%

CCCCCCCCCCCC1=C(O)C(=O)C=C(O)C1=O [embelin]
inactive: 1 nM 0.27% | 8.33 nM -0.22% | 100 nM -1.48% | 833.33 nM -2.76% | 10000 nM -6.88%

COc1ccc(CC(=O)NC(/N=C(\NC#N)Nc2cccc3ncccc23)C(C)(C)C)cc1OC (stereo not given)
inactive: 1 nM -0.32% | 8.33 nM 1.83% | 100 nM 1.99% | 833.33 nM 1.34% | 10000 nM -0.99%

CC(C)(Oc1ccc(CCNC(=O)c2ccc(Cl)cc2)cc1)C(=O)O [bezafibrate]
inactive: 1 nM -1.42% | 8.33 nM 0.91% | 100 nM -1.38% | 833.33 nM 0.02% | 10000 nM -0.38%

CC(=O)[C@H]1CC[C@H]2[C@@H]3CC[C@H]4C[C@](C)(O)CC[C@]4(C)[C@H]3CC[C@]12C [ganaxolone]
inactive: 1 nM -0.23% | 8.33 nM 4.47% | 100 nM 1.85% | 833.33 nM 0.7% | 10000 nM 0.84%

N[C@@H](CSCCCO)C(=O)O [fudosteine]
inactive: 1 nM 0.08% | 8.33 nM 1.3% | 100 nM 0.76% | 833.33 nM 1.15% | 10000 nM -1.74%

COC(=O)[C@H](CC(C)C)NC(=O)[C@@H](N)CC(C)C [leucylleucine-methyl-ester]
inactive: 1 nM -2.04% | 8.33 nM 0.78% | 100 nM -1.7% | 833.33 nM -0.61% | 10000 nM -0.55%

CN1C(=O)C[C@@H](C(=O)N[C@@H](Cc2c[nH]cn2)C(=O)N2CCC[C@H]2C(N)=O)NC1=O [taltirelin]
inactive: 1 nM 1.73% | 8.33 nM 3.69% | 100 nM 3% | 833.33 nM 3.21% | 10000 nM 4.65%
